Screen size: about 52,000 compounds; about 1,700 (3.3%) were called active. What follows is part of a selection rich in actives, with near analogues and random picks from the rest. Unmarked numbers belong to inactive results. No stated cut-off is given here; in the data, active means survival mostly below about 52% (no sharp cut-off); inactive means mostly above about 56%.
What follows are compounds tested on Wild type (assay: growth inhibition of S. aureus wild type versus tarO mutant, primary screen, teichoic acid synthesis inhibitors, RN4220, OD600 (AID 463173)). Conditions: S. aureus RN4220 wild type/DeltatarO growth, OD600, 18 h, hits give low values, screened at 18.75 µg/mL (by protocol).

Compound | survival
COc1ccc(NC(=O)NC2COc3ccccc3C2)cc1Cl (configuration not stated) | 65%
CCc1ccc(NC(=O)Cn2nnc(C(=O)NCc3ccco3)c2N)cc1 | 94%
CC(C)c1ccc(NS(=O)(=O)c2ccc3nc(-c4ccccc4)[nH]c3c2)cc1 | 63%
CCOC(=O)c1cc(-c2ccccc2)n(-c2cccc(C(=O)Nc3cc(OC)cc(OC)c3)c2)c1C | 88%
CCn1c(Cc2ccccc2)nnc1SCC(=O)N1CCCCC1C (configuration not stated) | 116%
CC(C)CCOc1ccc(C(=O)Nc2sc3c(c2C#N)CCCCC3)cc1 | 135%
COC(=O)c1ccc(NS(=O)(=O)c2ccc3[nH]c4c(c3c2)CCCC4)cc1 | 1% (active)
O=C(CSc1nc2ccsc2c(=O)n1Cc1ccccc1Cl)NCc1ccc(Cl)cc1 | 75%
CC(C)Cn1c(/C=C/c2ccc(F)cc2)nc2ccccc21 | -12% (active)
CCC(=O)N1CCc2cc(S(=O)(=O)NC(CC(C)C)C(=O)NCCc3ccccc3)ccc21 (configuration not stated) | 127%
CCCNC(=O)C1CCC(Cn2c(=O)c3sccc3n(CC(=O)NCc3cccc(OC)c3OC)c2=O)CC1 (configuration not stated) | 133%
CCOC(=O)c1ccc(NC(=O)CSc2ccc(-c3ccccn3)nn2)cc1 | 90%
CCOC(=O)c1cnc2ccc(OCC)cc2c1Nc1cc(Cl)c(OC)cc1OC | 60%
CC(NC(=O)c1ccccc1)c1n[nH]c(=S)n1C (configuration not stated) | 109%
Oc1c(C(c2ccccc2)N2CCOCC2)sc2nc(-c3ccco3)nn12 (configuration not stated) | 88%
COc1ccc(C2=Nc3ccccc3N(CC(=O)Nc3cccc(C(C)=O)c3)C(=O)C2)cc1 | 136%
COc1ccc2c(c1)c1c(c(=O)n(CCc3ccccc3)c(=O)n1Cc1ccc(F)cc1)n2C | 1% (active)
COc1ccc(NC(=O)C2CCN(S(=O)(=O)c3c(C)noc3/C=C/c3ccco3)CC2)cc1 | 128%
COc1cccc(CNC(=O)C(=O)Nc2c3c(nn2-c2ccccc2)CSC3)c1 | 66%
COc1ccc(NC(=O)COc2ccc(S(=O)(=O)NC3CCCCC3)cc2)cc1OC | 74%
COc1ccc(C(C(=O)NC2CCCC2)N(Cc2ccc(C)cc2)C(=O)c2ccn[nH]2)cc1OC (configuration not stated) | 103%
Cc1c(Cl)cccc1-n1nnc(-c2nc(-c3ccc4c(c3)OCO4)no2)c1C | 73%
CCOc1ccc(N(CC)C(=O)CCc2nc(-c3ccccc3F)no2)cc1 | 39%

Compound | survival
Cn1c(SCCC(=O)O)nnc1-c1ccncc1 | 105%
Cc1cccc(-n2c(=O)c3c(c4cc(C)ccc4n3C)n(Cc3ccccc3F)c2=O)c1 | 153%
CCc1ccccc1N(CC)C(=O)c1c(C)oc2ncnc(N3CCOCC3)c12 | 70%
O=C(CSc1nc2c([nH]c3ccccc32)c(=O)n1-c1ccccc1)Nc1ccc2c(c1)OCCO2 | 87%
COc1ccccc1C(=O)NC(=O)Nc1ccc(-n2nc(C(F)(F)F)cc2C(F)(F)F)cc1 | 101%
Cc1ccccc1NS(=O)(=O)c1ccc2[nH]cc(C(=O)N3CCCCC3)c(=O)c2c1 | 68%
COc1ccc(C(C)C)cc1S(=O)(=O)N1CC(C)OC(C)C1 (configuration not stated) | 109%
Cc1nc2ccccc2c(=O)n1/N=C1\C(=O)N(C)c2ccccc21 | 108%
Cc1ccc(NC(=O)CCC(=O)N2Cc3ccccc3Oc3ncccc32)cc1Cl | 82%
COc1ccc(-c2cnc(C)o2)cc1S(=O)(=O)Nc1ccc(C)c(F)c1 | 60%
Cc1c(Cl)cccc1NC(=O)C1CCN(c2ncnc3c2nc2n3CCCCC2)CC1 | 129%
Cc1ccc(C(=O)Nc2ccc3c(c2)N(C)C(=O)c2ccccc2S3)cc1 | 99%
CCN(C(=O)Cn1c(C(=O)OC)cc2oc3ccccc3c21)c1cccc(C)c1 | 24% (active)
CC1(c2ccccc2)CC(C)(C)N(C(=O)c2ccccc2Cl)c2ccccc21 (configuration not stated) | -2% (active)
Cc1ccc(CCNC(=O)CCSCc2ccccc2F)cc1 | -6% (active)
COCCCNC(=O)c1ccc(CSc2nc3cccnc3n2Cc2ccc(OC)cc2)cc1 | 94%
Cc1cccc2nc(-c3ccccn3)c(Nc3ccccc3)n12 | 21% (active)
COc1ccc(Nc2cc(C(=O)NCc3cccs3)c3ccccc3n2)cc1 | 145%
CCOc1ccc(CNC(=O)C2CCN(S(=O)(=O)N3CCC(C)CC3)CC2)cc1OC | 84%
CCOc1ccc(-n2c(C)nc3cc(C(=O)NC4CCCC4)ccc32)cc1 | 67%
Cc1cccn2c(=O)cc(COc3cccc(NC(=O)c4ccccc4F)c3)nc12 | -6% (active)
COc1ccc2c(c1)c1c(c(=O)n(-c3cccc(C)c3)c(=O)n1CC(=O)N1CCCC1)n2C | 82%
CC(C)Oc1ccc(CNC(=O)c2ccc3c(c2)N(C)C(=O)C2CCCCN32)cc1 (configuration not stated) | 10% (active)

Compound | survival
CCC(CC)C(=O)N1CCN(Cc2ccccc2)CC1 | 108%
O=C(CSc1n[nH]c(-c2ccccc2)n1)N1CCN(c2ccc(F)cc2)CC1 | 65%
COc1cccc(-n2c(SCC(=O)N3CCCCC3)nc3c([nH]c4ccccc43)c2=O)c1 | -3% (active)
O=C1N/C(=N\S(=O)(=O)Cc2ccccc2)S/C1=C\c1ccco1 | 106%
O=C(c1cc2nc(-c3ccccc3)cc(-c3ccccc3)n2n1)N1CCCC1 | 100%
Cc1c(Cl)cccc1-n1nc(C)c2c(C)cc(=O)n(CC(=O)N3CCCc4ccccc43)c21 | 71%
COc1cc(OC)c(N(C)C(=O)CSc2c3c(nc4ccc(Cl)cc24)CCCC3)cc1Cl | 2% (active)
CCOC(=O)C1CCN(C(=O)c2ccc3c(c2)sc2nc(-c4ccccc4)cn23)CC1 | 42%
Cc1cc(O)c(C(=O)c2cnc3c(c2)COc2ccccc2-3)cc1Cl | 64%
Cc1nc2c(C(=O)NCc3ccccc3Cl)c[nH]n2c(=O)c1Cc1cccc(Cl)c1 | -15% (active)
CCN(CC)CCNC(=O)c1ccc2c(c1)NC(=O)C(CS(=O)(=O)Cc1cccc(Br)c1)N2 (configuration not stated) | 134%
COc1ccc(CNC(=O)c2nc(S(=O)(=O)Cc3ccccc3)ncc2Cl)cc1 | 34%
Cc1ccc(C)n1-c1cccc2cccnc12 | 103%
O=C(Nc1ccc(F)cc1)Nc1ccc2snnc2c1 | 45%
CCOc1ccc(CN2CCN(Cc3ccc4c(c3)c3ccccc3n4CC)CC2)cc1 | -1% (active)
COc1ccc(C2C(C(N)=O)=C(C)Nc3nc(SCc4ccccc4Cl)nn32)cc1OC (configuration not stated) | 143%
Cc1ccc(CNC(=O)CSCc2ccc(F)cc2)cc1 | 101%
Clc1cccc(N2CCN(c3ncnc4c3nc3n4CCCC3)CC2)c1 | 117%
O=C(Cc1cccs1)NC1CC(=O)N(c2ccc(F)cc2)C1 (configuration not stated) | 95%
CC(C)c1ccc(NC(=O)Cn2c(=O)oc3cc(S(=O)(=O)N4CCCC4)ccc32)cc1 | 124%
CCOC(=O)c1c(C)sc(-c2c(-c3ccc(OC)c(F)c3)[nH]c3[nH]c(=O)[nH]c(=O)c23)c1O | 111%

From PubChem BioAssay AID463173 (ICCB-Longwood Screening Facility, Harvard Medical School, 2010)
